Data on nine compounds can be found in PubChem BioAssay (NCI).

The structures appear in SMILES notation. Compounds without any hit were thinned out: in the full panel of roughly 83,000, 20% have a hit.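 Method: cells in 96-well plates; compound added at one concentration; 48 h incubation; percent growth measured; values under 10 scored active.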 Values without a mark were called inactive. The source made the active and inactive calls.

Test systems include SR leukemia; OVCAR-8 ovarian; OVCAR-5 ovarian; OVCAR-4 ovarian; SK-OV-3 ovarian; IGROV1 ovarian; OVCAR-3 ovarian; HS 578T breast; NCI/ADR-RES ovarian; T-47D breast; BT-549 breast; MDA-MB-435 melanoma; MCF7 breast; HCT-116 colon; HCC-2998 colon; KM12 colon; SW-620 colon; RPMI-8226 leukemia.
What all share (assay): NCI-60 one-dose screen, 48 h (100 = growth as untreated, 0 = no growth, -100 = all killed)
Common to all, as to conditions: 10 µM unless noted

Consider `O=S(=O)(N=C1C(Cl)=C(Cl)C(=NS(=O)(=O)c2ccccc2)C(Cl)=C1Cl)c1ccccc1`, for which the growth was 46.4% in the experiment on SR leukemia; 69% in the experiment with OVCAR-8 ovarian; 73.8% in the experiment with OVCAR-5 ovarian; 91.9% in the experiment on OVCAR-4 ovarian; 102% with SK-OV-3 ovarian; 57.7% in the experiment with IGROV1 ovarian. Moreover, the growth with OVCAR-3 ovarian is 130%; in the experiment with HS 578T breast it was 93.2%; with NCI/ADR-RES ovarian it was 65.3%; with T-47D breast, 88.9%; with BT-549 breast, 86.6%; in the experiment with MDA-MB-435 melanoma it was 101%. Besides, the growth in the experiment with MCF7 breast was 53.8%; with HCT-116 colon, 25.4%; in the experiment on HCC-2998 colon it was 122%; with KM12 colon, 96.2%.
Regarding `N#Cc1ccc(O)c(C2=NCC(c3ccc(-c4ccccc4)cc3)O2)c1` (centres undefined), the growth was 23.7% in the experiment on SR leukemia; 16.6% in the experiment on OVCAR-8 ovarian; 38.7% in the experiment with OVCAR-5 ovarian; -1.03% (active) in the experiment on OVCAR-4 ovarian; 3.28% (active) with SK-OV-3 ovarian; 13.7% in the experiment on IGROV1 ovarian. The growth with OVCAR-3 ovarian is 22.7%; with HS 578T breast, 48.9%; in the experiment with NCI/ADR-RES ovarian, 5.24% (active); in the experiment on T-47D breast it was -1.94% (active); in the experiment with BT-549 breast it was 16.3%; with MDA-MB-435 melanoma it was 26.8%. The growth with SW-620 colon is 23.9%; with MCF7 breast, 10.3%; in the experiment on HCC-2998 colon, 34.8%; in the experiment on KM12 colon, 16.6%.
Turning to `CC(C)NS(=O)(=O)/N=C1\NC(=O)NC1=C(Cl)Cl`, the growth was 19.7% with SR leukemia; 91.1% in the experiment with RPMI-8226 leukemia; 96.2% in the experiment on OVCAR-8 ovarian; 115% with OVCAR-5 ovarian; 97.1% in the experiment with IGROV1 ovarian; 98.5% in the experiment on OVCAR-3 ovarian. Also, the growth was 97.9% with HS 578T breast; 98.5% in the experiment with NCI/ADR-RES ovarian; 79.7% with T-47D breast; 104% in the experiment on BT-549 breast; 94.3% with MDA-MB-435 melanoma; 82.7% in the experiment on MCF7 breast. The growth in the experiment on HCT-116 colon was 102%; in the experiment with HCC-2998 colon it was 110%; in the experiment with KM12 colon, 85.4%.
Turning to `N#Cc1c(-c2ccc(Br)cc2)nc2c(N=Nc3ccc(S(N)(=O)=O)cc3)c(N)nn2c1N`, the growth with SR leukemia was 41.2%; with OVCAR-8 ovarian, 46.6%; in the experiment with OVCAR-5 ovarian, 72.3%; in the experiment on OVCAR-4 ovarian, 61.2%; in the experiment with SK-OV-3 ovarian, 82.8%; with IGROV1 ovarian it was 40.9%. Also, the growth in the experiment on OVCAR-3 ovarian was 55.3%; in the experiment on HS 578T breast it was 45.1%; in the experiment with NCI/ADR-RES ovarian, 97%; in the experiment on T-47D breast, 31.5%; with BT-549 breast it was 73.8%; in the experiment on MDA-MB-435 melanoma, 56.2%. Moreover, the growth with SW-620 colon is 44.1%; with MCF7 breast it was 31.6%; in the experiment on HCT-116 colon, 24.9%; in the experiment with HCC-2998 colon, 61.8%; in the experiment with KM12 colon, 51.8%.
On to `CCOC(=O)c1c(C)nc2c(c1N)C(=O)C(=O)N2Cc1ccc(OC)cc1`, for which the growth is 31% in the experiment with SR leukemia; 61.6% in the experiment with OVCAR-8 ovarian; 97.5% in the experiment with OVCAR-5 ovarian; 46.6% in the experiment with OVCAR-4 ovarian; 108% with SK-OV-3 ovarian; 82.5% in the experiment with IGROV1 ovarian. Besides, the growth was 18.2% with OVCAR-3 ovarian; 79.2% in the experiment with HS 578T breast; 8.45% (active) with NCI/ADR-RES ovarian; 49.1% with T-47D breast; 80.5% with BT-549 breast; 31% in the experiment with MDA-MB-435 melanoma. Moreover, the growth in the experiment on SW-620 colon was 41.9%; in the experiment with MCF7 breast, 18.6%; with HCC-2998 colon, 99.3%; in the experiment with KM12 colon, 25.7%.
With `COc1ccc(-c2nc3ccc(C)cc3c3c2c(=O)n(C)c(=O)n3C)cc1OC`, the growth with SR leukemia is 99.4%; with OVCAR-8 ovarian it was 107%; in the experiment on OVCAR-5 ovarian, 97%; with OVCAR-4 ovarian, 122%; in the experiment with OVCAR-3 ovarian, 111%; in the experiment with HS 578T breast it was 74.3%. Also, the growth is 92.5% in the experiment on NCI/ADR-RES ovarian; 106% with T-47D breast; 120% with BT-549 breast; 90% in the experiment on MDA-MB-435 melanoma; 97.7% in the experiment with MCF7 breast; 105% in the experiment with HCT-116 colon. Moreover, the values for the growth in the experiment on HCC-2998 colon and in the experiment on KM12 colon were 98.2% and 116%, respectively.
In the case of `Nc1cc(-c2ccc(Cl)cc2)nn1-c1nnc(/C=C/c2ccco2)c(=O)[nH]1`, the growth with SR leukemia was 38.1%; with OVCAR-8 ovarian, 24.8%; in the experiment on OVCAR-5 ovarian, 60.9%; in the experiment with OVCAR-4 ovarian it was 29.1%; in the experiment with IGROV1 ovarian, 35%; in the experiment with OVCAR-3 ovarian, 37.9%. Further, the growth is 74.1% in the experiment on HS 578T breast; 5.73% (active) in the experiment on NCI/ADR-RES ovarian; 62.7% with T-47D breast; 72% in the experiment with BT-549 breast; 62.8% in the experiment on MDA-MB-435 melanoma; 49.3% in the experiment with SW-620 colon. The growth with MCF7 breast was 45.9%; in the experiment with HCT-116 colon, 41%; in the experiment with HCC-2998 colon it was 48.5%; in the experiment on KM12 colon, 56%.
In the case of `O=C1Nc2ccccc2/C1=N/N1C(=O)CN(CCCl)C1=O`, the growth is 104% in the experiment with SR leukemia; 100% in the experiment on OVCAR-8 ovarian; 103% in the experiment with OVCAR-5 ovarian; 118% with OVCAR-4 ovarian; 96.9% with SK-OV-3 ovarian; 97.1% in the experiment on IGROV1 ovarian. The growth in the experiment on OVCAR-3 ovarian is 113%; in the experiment with HS 578T breast it was 95.9%; in the experiment with NCI/ADR-RES ovarian, 102%; in the experiment on T-47D breast, 102%; in the experiment on BT-549 breast, 111%; in the experiment on MDA-MB-435 melanoma, 98.9%. For the same compound, the growth in the experiment on SW-620 colon is 95.1%; with MCF7 breast, 93.8%; in the experiment on HCT-116 colon, 98.6%; with HCC-2998 colon, 104%; in the experiment on KM12 colon, 113%.
With `COc1cc(/C=C/c2cn[nH]c2-c2ccc(C)cc2)cc(OC)c1OC`, the growth is 12.3% in the experiment on SR leukemia; 32.8% in the experiment with OVCAR-8 ovarian; 85% in the experiment on OVCAR-5 ovarian; 78.5% in the experiment with OVCAR-4 ovarian; 16.2% in the experiment on SK-OV-3 ovarian; 51.9% with IGROV1 ovarian. The growth is 15.5% with OVCAR-3 ovarian; 39.9% in the experiment on HS 578T breast; 16.7% with NCI/ADR-RES ovarian; 22.2% with T-47D breast; 32.9% in the experiment with BT-549 breast; -16.2% (active) with MDA-MB-435 melanoma. Besides, the growth in the experiment with SW-620 colon was 19.7%; with MCF7 breast it was 13.1%; in the experiment with HCT-116 colon it was 11.7%; in the experiment with HCC-2998 colon, 78.8%; in the experiment on KM12 colon, 29.9%.
